Inhibition data for 106 compounds are collected here from PubChem BioAssay AID1259354 (Paczesny and Yang Labs, IUPUI and University of Michigan, 2018).

Values joined by “and” are separate entries in the source; they are usually repeats but may differ in a detail not shown here. Equal values may be shown once. About 1,800 (2.3%) of roughly 78,000 compounds were called active. Not shown: some 27% with an inconclusive outcome. No stated cut-off is given here; in the data, active means inhibition above about 30%; inconclusive means mostly about 10% to 28%; inactive means weaker than that. Shown is part of a subset that was picked to be rich in actives.

This assay deals with Interleukin-1 receptor-like 1 (Homo sapiens) (UniProt Q01638). Put plainly: blocks human ST2 binding to IL-33, primary screen, biochemical, AlphaLISA (AID 1259354). The note with it: AlphaLISA ST2-Fc/biotin-IL-33 interaction, 1 h; at 17 µM, hits give high values. Background: In Alpha technology, singlet oxygen from a donor bead excites a nearby acceptor bead.
Chain of Interleukin-1 receptor-like 1 (Homo sapiens) (Q01638 whole entry, looked up): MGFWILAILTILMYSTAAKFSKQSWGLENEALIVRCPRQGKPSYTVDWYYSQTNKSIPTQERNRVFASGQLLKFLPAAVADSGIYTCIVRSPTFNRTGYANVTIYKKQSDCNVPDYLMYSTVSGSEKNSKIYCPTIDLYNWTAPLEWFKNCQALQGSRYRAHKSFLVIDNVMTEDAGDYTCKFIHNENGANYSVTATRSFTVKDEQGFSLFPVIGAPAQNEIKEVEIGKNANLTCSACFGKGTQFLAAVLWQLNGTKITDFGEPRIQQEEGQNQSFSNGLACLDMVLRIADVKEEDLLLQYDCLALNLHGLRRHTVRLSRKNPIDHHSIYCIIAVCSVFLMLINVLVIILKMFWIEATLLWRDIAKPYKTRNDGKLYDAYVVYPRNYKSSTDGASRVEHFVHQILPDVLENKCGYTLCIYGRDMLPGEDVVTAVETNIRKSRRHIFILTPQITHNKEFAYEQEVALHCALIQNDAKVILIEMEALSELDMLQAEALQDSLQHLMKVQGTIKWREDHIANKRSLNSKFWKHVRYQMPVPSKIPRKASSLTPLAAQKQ
One may read the inhibition as the relative decrease from the control value, in per cent. Regarding `O=C(NC(Nc1cccc([N+](=O)[O-])c1)C(Cl)(Cl)Cl)c1ccc(Br)cc1` (stereo unspecified), the inhibition entry was “inactive”.
Consider `CN(C)CCCN1C(=O)C(=O)C(=C(O)c2ccc(F)cc2)C1c1ccncc1` (stereo unspecified), for which the inhibition result is “inactive”.
As to `Cc1nc(CC(=O)NCCc2csc(-c3cccnc3)n2)cs1`, the inhibition entry is “inactive”.
Take `CCCOc1ccccc1/C=C1/C(=O)N=C(N)N1C`: the inhibition result was “inactive”.
As to `Fc1cccc(Cl)c1C1CC(c2ccccc2)Nc2ncnn21` (stereo unspecified), the inhibition entry was “inactive”.
The same measure for `O=C(O)c1ccc(O)c(C=Nc2ccc3oc(-c4ccccc4)nc3c2)c1`: “inactive”; for `COc1cc2c(cc1OC)[C@H]1CN3CCc4cc(OC)c(OC)cc4[C@@H]3CN1CC2`: “inactive”.
With `CCOc1ccc(Cn2c(CNS(=O)(=O)c3cnn(C(F)F)c3C)nc3cccnc32)cc1`, the inhibition entry was “inactive”.
`N#CC(C(=O)Nc1cccc(C(F)(F)F)c1)=C1CCCCCC1`: the inhibition result is “inactive”.
Take `Cc1ccnc(CC(C)N(C)C(=O)c2cc(CC(C)C)no2)c1` (stereo unspecified): the inhibition entry was “inactive”.
As for `Cc1ccc(CNC(=O)c2ccc3nc4sc5c(c4c(=O)n3c2)CCCC5)cc1`, the inhibition result was “inactive”.
As to `CCOc1ccc2[nH]c(C(=O)O)c(CCN)c2c1`, the inhibition entry is “inactive”.
`N#Cc1c(-n2ncnc2-c2ccc3c(c2)OCO3)sc2c1CCCC2`: the inhibition is 47% (active).
Consider `COc1ccc(C2=NN3COc4ccc(Br)cc4C3C2)cc1` (stereo unspecified), for which the inhibition is 36% (active).
As to `OC(C#Cc1ccccc1)C#Cc1ccccc1`, the inhibition entry is “inactive”.
For `CSCc1nnc(NC(=O)c2ccc(S(=O)(=O)N3CCCc4ccccc43)cc2)o1`, the inhibition entry is “inactive”.
As for `CCOc1ccc(Sc2cc(C(=O)NC3CC3)c3ccccc3n2)cc1`, the inhibition result was “inactive”.
For `O=c1/c(=C/c2cccc([N+](=O)[O-])c2)sc2n1CN(c1cccc(C(F)(F)F)c1)CN=2`, the inhibition result was “inactive”.
For `O=[N+]([O-])c1ccccc1S(=O)(=O)Nc1cccc2cccnc12`, the inhibition is 33% (active).
The same measure for `Cc1nonc1C1CCCN1Cc1cnc(S(=O)(=O)C(C)C)n1Cc1ccccc1F` (stereo unspecified): “inactive”; for `CCOc1ccc(C(=O)NC2CC(=O)N(c3ccc(OCC)cc3)C2)cc1` (stereo unspecified): “inactive”; for `O=C(Nc1c(-c2ccc(F)cc2)nc2ccccn12)c1cccc(F)c1`: “inactive”.
Regarding `OCc1ccc(CN2CCC(n3cc(C4CCCCC4)nn3)CC2)o1`, the inhibition entry was “inactive”.
`COc1ccc(Nc2nc(Cl)nc(NCc3ccco3)n2)cc1`: the inhibition entry is “inactive”.
For the compound `O=C1NC(=O)/C(=C\c2ccc(-c3ccc(F)c(Cl)c3)o2)S1`, the inhibition is 34% (active).
As to `COc1ccc(-c2cc(C(F)(F)F)nc(NCc3cccnc3)n2)cc1`, the inhibition result was “inactive”.
`O=C1CC2(CCCCC2)Oc2ccc(OCC(=O)N3CCOCC3)cc21`: the inhibition result is “inactive”.
The same measure for `O=C(c1cccc(I)c1)n1nnc2ccccc21`: “inactive”; for `O=C1CCC(C(=O)N2CCN(Cc3cccnc3)CC2)CN1CC1CCCCC1` (stereo unspecified): “inactive”; for `N#Cc1nc(COc2ccc(Cl)cc2)oc1N1CCCC1`: 73% (active).
Regarding `N=C1S/C(=C\c2ccc(N3CCOCC3)cc2)C(=O)N1c1ccccc1Cl`, the inhibition was 31% (active).
Consider `C/C(=C/c1nsc(Nc2ccc(Cl)cc2)n1)NC1CC(C)(C)NC(C)(C)C1`, for which the inhibition entry is “inactive”.
With `FC(F)(F)c1ccnc(NCc2cccnc2-n2ccnc2)c1`, the inhibition result is “inactive”.
`COc1c(F)ccc(-c2nc(C(C)C)nn2-c2ccccn2)c1F`: the inhibition result is “inactive”.
The same measure for `N#Cc1c(NC(=O)CCCC(=O)O)sc2c1CCCC2`: “inactive”; for `COc1ccc(-c2nc3cc(N=Cc4cccc(OC)c4O)ccc3o2)cc1`: 43% (active).
Regarding `Cc1[nH]c2ccc(CNC(=O)[C@@H](O)Cc3ccccc3)cc2c1C`, the inhibition entry is “inactive”.
On to `O=C(CCCc1ccccc1)NC1CCCCC1`, for which the inhibition result was “inactive”.
As to `CCc1ccc(S(=O)(=O)N=C2C=C(Nc3ccc(OC)cc3)C(=O)c3ccccc32)cc1`, the inhibition was 95% (active).
The same measure for `O=C(CN1CCCN(Cc2ccccc2)S1(=O)=O)NCCc1ccccc1`: “inactive”; for `O=C(Nc1cccc([N+](=O)[O-])c1)c1cccc(Cl)c1Cl`: “inactive”.
For `CCOc1ccc2c(=O)c(Oc3ccc(F)cc3)c(C)oc2c1` the value was “inactive”; for `Nc1nonc1-n1nnc(CN2CCCCC2)c1CN1CCCCC1`, “inactive”.
Turning to `CCn1c(C)csc1=Nc1cccc(C(F)(F)F)c1`, the inhibition result is “inactive”.
For `O=S(=O)(c1ccccc1)N1CCN(c2cc(-c3ccc(F)cc3)ncn2)CC1`, the inhibition result was “inactive”.
With `Clc1ccc(OCCN2CCCCCC2)cc1`, the inhibition result is “inactive”.
Take `O=C1CC(c2ccccc2)=NN1c1ccc([N+](=O)[O-])cc1`: the inhibition is 43% (active).
`CC1CCN(S(=O)(=O)c2ccc(Cl)c(C(=O)Nc3ccccc3[N+](=O)[O-])c2)CC1`: the inhibition is 34% (active).
Take `COc1cc(OC)cc(C(=O)Nc2cc(N3CCCS3(=O)=O)ccc2OC)c1`: the inhibition result was “inactive”.
As to `CN(Cc1ccccc1)C(=O)CN1C(=O)/C(=C\c2cccc(Cl)c2)Sc2ccccc21`, the inhibition is 44% (active).
For `N#Cc1c(-n2ncnc2-c2ccccc2)sc2c1CCCC2`, the inhibition was 31% (active).
For `Cc1cc(NC(=O)c2ccccc2Cl)nc2c1c(=O)oc1ccccc12` the value was “inactive”.
The same measure for `Fc1ccc(C=Nc2c(-c3ccco3)nc3ccccn23)cc1`: 49% (active).
Regarding `O=C(O)c1cc(Br)ccc1N=Cc1nc(-c2ccccc2)oc1O`, the inhibition entry was “inactive”.
As for `CN(C)CCCn1c(-c2ccc(Cl)cc2)csc1=Nc1ccccc1`, the inhibition is 63% (active) and 45% (active).
For the compound `COC(=O)c1cccc(-c2nccn2CCc2cccc(F)c2)n1`, the inhibition entry is “inactive”.
For `CCn1cc(S(=O)(=O)N2CCCC2c2ccccn2)c(C)n1` (stereo unspecified) the value was “inactive”; for `Clc1ccc(-c2csc(Nc3ncccn3)n2)cc1`, “inactive”; for `CC1CCCC(C)N1C(=O)c1cccc2c1-c1ccccc1C2=O` (stereo unspecified), “inactive”.
As for `O=C1N=C(N2CCOCC2)S/C1=C/c1ccc(F)cc1`, the inhibition result is “inactive”.
With `COc1ccc(CC(=O)Nc2ccc(-c3nnc(-c4ccccc4)o3)cc2)cc1`, the inhibition result was “inactive”.
For `COc1ccc(NC(=O)Cn2cnc3scc(-c4ccccc4)c3c2=O)cc1Cl` the value was “inactive”.
As for `O=C1NN=C(c2ccccc2)/C1=C/c1ccc(-c2ccc(Cl)cc2)o1`, the inhibition is 49% (active).
For `Cc1ccccc1-c1cc(O)c2c(c1)CN(C(=O)C1C=CCN1)CCO2` (stereo unspecified), the inhibition result is “inactive”.
On to `Cc1ccc(N(C(=O)c2ccccc2Br)C2C=CS(=O)(=O)C2)cc1C` (stereo unspecified), for which the inhibition result was “inactive”.
For `C=CCNC(=O)c1cc2c(=O)n3cccc(C)c3nc2n1C`, the inhibition entry was “inactive”.
Regarding `Cn1c(=O)c2c(SCC(=O)NC3CCCC3)nc(-c3ccc(F)cc3)nc2n(C)c1=O`, the inhibition entry was “inactive”.
Take `O=C(c1cccc(-c2ncc[nH]2)c1)N1Cc2cnn(CCO)c2C1`: the inhibition result was “inactive”.
For `COc1ccc(C2=NN3COc4ccc(Cl)cc4C3C2)cc1` (stereo unspecified) the value was “inactive”; for `COCCNC(=O)C1C2C=CC3(CN(Cc4ccccc4Cl)C(=O)C13)O2` (stereo unspecified), “inactive”; for `CN1CCN(CCCNC(=O)COc2ccc3c(c2)C(=O)CC(C)(C)O3)CC1`, “inactive”.
Consider `O=C(Nc1ccc(Cl)cc1)Nc1ccc2n(c1=O)C[C@H]1C[C@@H]2CN(C(=O)Cc2cccs2)C1`, for which the inhibition entry was “inactive”.
Take `CC(C)c1ccc(-c2nc(N3CCCCC3)nc3n[nH]c(N)c23)cc1`: the inhibition entry is “inactive”.
Consider `COCCn1ccnc1-c1[nH]cnc1-c1ccccc1`, for which the inhibition result was “inactive”.
The same measure for `CCOC(=O)CSC1=C(C#N)C(c2ccccc2)CC(=O)N1` (stereo unspecified): “inactive”; for `CCOc1ccc(S(=O)(=O)Nc2ccccc2F)c2cccnc12`: “inactive”; for `O=C(Nc1ccc([N+](=O)[O-])cc1Br)c1ccncc1`: “inactive”.
For `Fc1cccc(N2N=C(/C=C/c3cccs3)CC2c2cccs2)c1` (stereo unspecified) the value was 32% (active); for `COc1ccc(C2=N/C(=C\c3ccc(C(C)C)cc3)C(=O)O2)cc1[N+](=O)[O-]`, “inactive”.
`O=c1c2c(nc(SCc3ccc(Cl)cc3)n1-c1ccccc1)CCS2`: the inhibition is 36% (active).
For the compound `C[C@@H](NC(=O)C1=C[C@@H](NC(=O)CS(=O)(=O)c2ccccc2)[C@@H](O)[C@H](O)C1)C(N)=O`, the inhibition entry is “inactive”.
Turning to `CCC(=O)Nc1ccc(Nc2nc(C)cc(Nc3ccc(OC)cc3)n2)cc1`, the inhibition result is “inactive”.
For the compound `N#C/C(=C\c1ccc(-c2cccc([N+](=O)[O-])c2)o1)C(=O)Nc1cccc(C(F)(F)F)c1`, the inhibition is 30% (active).
With `O=C(Nc1ccc([N+](=O)[O-])cc1)c1ccc(Br)cc1`, the inhibition entry was “inactive”.
Take `Cc1nn(C(=O)c2ccccc2)c(C)c1Sc1ccccc1`: the inhibition result is “inactive”.
On to `COc1ccc(C(=O)Nc2c3c(nn2-c2ccc(F)cc2)CS(=O)C3)c(OC)c1` (stereo unspecified), for which the inhibition result was “inactive”.
For `CCOc1ccc(NS(=O)(=O)c2ccc(Cl)cc2)cc1` the value was “inactive”.
As for `CCOc1ccc(-n2c(C)cc(C(=O)CN3CCC(C)CC3)c2C)cc1`, the inhibition entry is “inactive”.
As to `CCOc1ccc(C(C)=O)cc1N1C(=O)C2C3C=CC(CC3)C2C1=O` (stereo unspecified), the inhibition entry was “inactive”.
For the compound `O=C(CCn1cnnn1)NCc1cnn2ccccc12`, the inhibition is 30% (active).
The same measure for `N#Cc1c2c(c(-n3ccnc3)n3c1nc1ccccc13)CCC2`: “inactive”; for `O=C(COc1ccc([N+](=O)[O-])cc1)Nc1ccc(N2CCCC2)cc1`: 60% (active).
As to `COc1cc(OC)cc(C(=O)N2c3ccccc3Sc3ccccc32)c1`, the inhibition result was “inactive”.
For `Cc1ccc(NC(=O)CNCC(C)c2ccccc2)c(C)c1` (stereo unspecified) the value was “inactive”; for `Cc1ccc(N2C(=O)CC(Nc3ccc(N4CCOCC4)cc3)C2=O)c(Br)c1` (stereo unspecified), 56% (active).
In the case of `Cc1nn(-c2cccc(Br)c2)c(C)c1[C@@H]1C=C[C@@H](NS(=O)(=O)c2ccccc2)C1`, the inhibition result is “inactive”.
Take `O=S(=O)(Nc1ccccc1Br)c1ccccc1`: the inhibition entry is “inactive”.
The same measure for `COc1ccccc1OCCNC(=O)c1ccccc1O`: “inactive”.
As to `Cc1c(CCC#N)c(-n2ccnc2)n2c(nc3ccccc32)c1C#N`, the inhibition result was “inactive”.
The same measure for `Cc1cc(C(=O)N(CC2CCN(C3Cc4ccccc4C3)CC2)CC2CCCO2)nc(C)n1` (stereo unspecified): “inactive”; for `Cc1ccc(Sc2c(C)nn(C(=O)c3ccc([N+](=O)[O-])cc3)c2C)cc1`: 60% (active).
For `CC1(c2ccccc2NC(=O)c2ccc([N+](=O)[O-])cc2)CC1` the value was 30% (active); for `O=C1C(Nc2ccc(Br)cc2)=CC(=NS(=O)(=O)c2cccs2)c2ccccc21`, 79% (active); for `COc1ccc(Cl)cc1C(=O)N1CCN(c2cccc(Cl)c2)CC1`, “inactive”.
The same measure for `O=C(CSC1=Nc2ccccc2C2=NC(Cc3ccccc3)C(=O)N12)NC1CCCCC1` (stereo unspecified): “inactive”; for `CSCCC(NS(=O)(=O)c1cccc2nsnc12)C(=O)O` (stereo unspecified): “inactive”.
